In PubChem BioAssay:
Values joined by “and” are separate entries in the source; they are usually repeats but may differ in a detail not shown here. Equal entries are not always repeated. Active and inactive are the calls of the source.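 The calls were made as follows: active = thallium flux through the channel raised or lowered by more than 3 SD from vehicle-only wells, actives on both sides; inactive = the rest.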

The compounds below were run on F380Y (assay: modulators of BK channel variants, profiling panel, selectivity assay, cell-based, U2OS BacMam, thallium flux, beta subunits (AID 1259406;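 also: initial slope of Thallos dye fluorescence rise after thallium is added; log ratio against the mean of 0.3% DMSO vehicle wells on the same plate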)). Settings: at 30 µM.

SMILES	log fold change Tl+ flux
CC(C)c1ccc2oc3nc(N)c(C(=O)O)cc3c(=O)c2c1	0.0548 (inactive)
CN(CCCN1c2ccccc2CCc2ccccc21)CC(=O)c1ccc(Cl)cc1	-0.0806 (inactive)
Cc1cnc(NC(=O)C2=C(O)c3ccccc3S(=O)(=O)N2C)s1	-0.00196 (inactive)
CN(C)CC[C@@H](c1ccc(Cl)cc1)c1ccccn1	0.112 (active)
CC(C)(C)C(O)/C=C/c1ccc2c(c1)OCO2 (stereo not given)	-0.0156 (inactive)
CC1(C)S[C@@H]2[C@H](N=CN3CCCCCC3)C(=O)N2[C@H]1C(=O)O	0.00482 (inactive)
O=C1Nc2ccc(Cl)cc2[C@@](C#CC2CC2)(C(F)(F)F)O1	0.0449 (inactive)
O=C(c1ccc(F)cc1)C1CCN(CCn2c(=S)[nH]c3ccccc3c2=O)CC1	0.0153 (inactive)
COC(=O)C1=C(C)NC(C)=C(C(=O)OC(C)C)C1c1cccc2nonc12 (stereo not given)	0.00609 (inactive)
Nc1nc(N)nc(-c2cc(Cl)ccc2Cl)n1	0.00819 (inactive)
CN1[C@@H]2CC[C@H]1CC(OC(=O)c1c[nH]c3ccccc13)C2 (stereo not given in full)	0.0406 (inactive)
COC1=C(OC)C(=O)C(CCCCCCCCCCO)=C(C)C1=O	-0.163 (active)
COc1ccc(C2CNC(=O)C2)cc1OC1CCCC1 (stereo not given)	-0.0147 (inactive)
CCOC(=O)O[C@]1(C(=O)OCCl)CC[C@H]2[C@@H]3CCC4=CC(=O)C=C[C@]4(C)[C@H]3[C@@H](O)C[C@@]21C	-0.0169 (inactive)
CCN1CC(CCN2CCOCC2)C(c2ccccc2)(c2ccccc2)C1=O (stereo not given)	0.0128 (inactive)
C#C[C@]1(O)CC[C@H]2[C@@H]3CCc4cc(OC)ccc4[C@H]3CC[C@@]21C	-0.0454 (inactive)
NC1CCN(c2nc3c(cc2F)c(=O)c(C(=O)O)cn3-c2ccc(F)cc2F)C1 (stereo not given)	-0.0112 (inactive)
O=C1[C@H]2CCCC[C@H]2C(=O)N1CCCCN1CCN(c2nsc3ccccc23)CC1	0.0537 (inactive)
CCCOc1ccc(C(=O)OCCN(CC)CC)cc1N	0.0362 (inactive)
CC(=O)OCC(=O)NCCCOc1cccc(CN2CCCCC2)c1	-0.0125 (inactive)

SMILES	log fold change Tl+ flux
CCc1oc2ccccc2c1C(=O)c1cc(Br)c(O)c(Br)c1	0.395 (active)
CC(C)NCC(O)COc1ccc(CCOCC2CC2)cc1 (stereo not given)	-0.00418 (inactive)
OCc1cccnc1	-0.0134 (inactive)
COc1cc(C)nc(-n2nc(C)cc2OC)n1	-0.0134 (inactive)
Cc1nccn1CC1CCc2c(c3ccccc3n2C)C1=O (stereo not given)	0.0107 (inactive) and 0.024 (inactive)
COc1ccc(C(=O)NCc2ccc(OCCN(C)C)cc2)cc1OC	-0.0346 (inactive)
O=C1c2cccc3c2[C@H](CCC3)CN1[C@@H]1CN2CCC1CC2	0.0472 (inactive)
Cc1nc2n(c(=O)c1CCN1CCC(c3noc4cc(F)ccc34)CC1)CCCC2	0.0311 (inactive)
C[C@]12C[C@H](O)[C@H]3[C@@H](CCC4=CC(=O)CC[C@@]43C)[C@@H]1CC[C@@H]2C(=O)CO	0.0367 (inactive)
COc1cc2nc(N3CCN(C(=O)C4COc5ccccc5O4)CC3)nc(N)c2cc1OC (stereo not given)	-0.351 (active)
CNS(=O)(=O)Cc1ccc2[nH]cc(CCN(C)C)c2c1	0.0165 (inactive)
COc1ccc(CN2CCN(C(c3ccc(F)cc3)c3ccc(F)cc3)CC2)c(OC)c1OC	-0.0546 (inactive)
COc1cc2c(cc1OC)C(=O)C(CC1CCN(Cc3ccccc3)CC1)C2 (stereo not given)	0.0206 (inactive)
O=C1CCc2ccc(OCCCCN3CCN(c4cccc(Cl)c4Cl)CC3)cc2N1	0.0772 (inactive)
CCCc1nc(C)c2c(=O)[nH]c(-c3cc(S(=O)(=O)N4CCN(CC)CC4)ccc3OCC)nn12	-0.00852 (inactive)
C[C@@H]1CN(CCCn2c3ccccc3c3ccccc32)C[C@H](C)N1	0.145 (active)
Clc1ccc2nsnc2c1NC1=NCCN1	-0.038 (inactive)
CN1CCC(=C2c3ccccc3CC(=O)c3sccc32)CC1	0.0548 (inactive)
CC(Cc1ccccc1)(NC(=O)CN)c1ccccc1 (stereo not given)	0.0343 (inactive)
CCN1CCC[C@H]1CNC(=O)c1cc(S(N)(=O)=O)ccc1OC	-0.0719 (inactive)

These compounds were tested on F380Y/beta1 in the same assay as above. Settings: at 30 µM.

SMILES	log fold change Tl+ flux
CC(C)c1ccc2oc3nc(N)c(C(=O)O)cc3c(=O)c2c1	0.0494 (inactive)
CN(CCCN1c2ccccc2CCc2ccccc21)CC(=O)c1ccc(Cl)cc1	-0.0237 (inactive)
Cc1cnc(NC(=O)C2=C(O)c3ccccc3S(=O)(=O)N2C)s1	-0.0291 (inactive)
CN(C)CC[C@@H](c1ccc(Cl)cc1)c1ccccn1	0.0236 (inactive)
CC(C)(C)C(O)/C=C/c1ccc2c(c1)OCO2 (stereo not given)	0.105 (active)
CC1(C)S[C@@H]2[C@H](N=CN3CCCCCC3)C(=O)N2[C@H]1C(=O)O	0.0062 (inactive)
O=C1Nc2ccc(Cl)cc2[C@@](C#CC2CC2)(C(F)(F)F)O1	0.167 (active)
O=C(c1ccc(F)cc1)C1CCN(CCn2c(=S)[nH]c3ccccc3c2=O)CC1	0.00744 (inactive)
COC(=O)C1=C(C)NC(C)=C(C(=O)OC(C)C)C1c1cccc2nonc12 (stereo not given)	0.106 (active)
Nc1nc(N)nc(-c2cc(Cl)ccc2Cl)n1	0.00785 (inactive)
CN1[C@@H]2CC[C@H]1CC(OC(=O)c1c[nH]c3ccccc13)C2 (stereo not given in full)	0.0426 (inactive)
COC1=C(OC)C(=O)C(CCCCCCCCCCO)=C(C)C1=O	0.138 (active)
COc1ccc(C2CNC(=O)C2)cc1OC1CCCC1 (stereo not given)	-0.0167 (inactive)
CCOC(=O)O[C@]1(C(=O)OCCl)CC[C@H]2[C@@H]3CCC4=CC(=O)C=C[C@]4(C)[C@H]3[C@@H](O)C[C@@]21C	-0.0185 (inactive)
CCN1CC(CCN2CCOCC2)C(c2ccccc2)(c2ccccc2)C1=O (stereo not given)	-0.0268 (inactive)
C#C[C@]1(O)CC[C@H]2[C@@H]3CCc4cc(OC)ccc4[C@H]3CC[C@@]21C	-0.0068 (inactive)
NC1CCN(c2nc3c(cc2F)c(=O)c(C(=O)O)cn3-c2ccc(F)cc2F)C1 (stereo not given)	0.0192 (inactive)
O=C1[C@H]2CCCC[C@H]2C(=O)N1CCCCN1CCN(c2nsc3ccccc23)CC1	0.0543 (inactive)
CCCOc1ccc(C(=O)OCCN(CC)CC)cc1N	-0.0262 (inactive)
CC(=O)OCC(=O)NCCCOc1cccc(CN2CCCCC2)c1	-0.015 (inactive)

SMILES	log fold change Tl+ flux
CCc1oc2ccccc2c1C(=O)c1cc(Br)c(O)c(Br)c1	0.958 (active)
CC(C)NCC(O)COc1ccc(CCOCC2CC2)cc1 (stereo not given)	0.0244 (inactive)
OCc1cccnc1	-0.0115 (inactive)
COc1cc(C)nc(-n2nc(C)cc2OC)n1	-0.00765 (inactive)
Cc1nccn1CC1CCc2c(c3ccccc3n2C)C1=O (stereo not given)	0.000378 (inactive) and -0.0486 (inactive)
COc1ccc(C(=O)NCc2ccc(OCCN(C)C)cc2)cc1OC	-0.00341 (inactive)
O=C1c2cccc3c2[C@H](CCC3)CN1[C@@H]1CN2CCC1CC2	0.0342 (inactive)
Cc1nc2n(c(=O)c1CCN1CCC(c3noc4cc(F)ccc34)CC1)CCCC2	-0.00468 (inactive)
C[C@]12C[C@H](O)[C@H]3[C@@H](CCC4=CC(=O)CC[C@@]43C)[C@@H]1CC[C@@H]2C(=O)CO	0.0921 (inactive)
COc1cc2nc(N3CCN(C(=O)C4COc5ccccc5O4)CC3)nc(N)c2cc1OC (stereo not given)	-0.143 (active)
CNS(=O)(=O)Cc1ccc2[nH]cc(CCN(C)C)c2c1	-0.000461 (inactive)
COc1ccc(CN2CCN(C(c3ccc(F)cc3)c3ccc(F)cc3)CC2)c(OC)c1OC	0.0295 (inactive)
COc1cc2c(cc1OC)C(=O)C(CC1CCN(Cc3ccccc3)CC1)C2 (stereo not given)	-0.0145 (inactive)
O=C1CCc2ccc(OCCCCN3CCN(c4cccc(Cl)c4Cl)CC3)cc2N1	0.0377 (inactive)
CCCc1nc(C)c2c(=O)[nH]c(-c3cc(S(=O)(=O)N4CCN(CC)CC4)ccc3OCC)nn12	0.00246 (inactive)
C[C@@H]1CN(CCCn2c3ccccc3c3ccccc32)C[C@H](C)N1	0.208 (active)
Clc1ccc2nsnc2c1NC1=NCCN1	-0.0369 (inactive)
CN1CCC(=C2c3ccccc3CC(=O)c3sccc32)CC1	0.0457 (inactive)
CC(Cc1ccccc1)(NC(=O)CN)c1ccccc1 (stereo not given)	0.0342 (inactive)
CCN1CCC[C@H]1CNC(=O)c1cc(S(N)(=O)=O)ccc1OC	0.000794 (inactive)
